Active and inactive are the calls of the source. The calls were made as follows: active = hit-call score of the fitted dose curve at least 0.9, where 1 is the maximum; inactive = score below 0.9.
Each molecule was assayed against human Adrenoceptor alpha2C Antagonism, ADRA2C (gene 152) (UniProt P18825) (assay: ERF_TW_GPCR_hADRA2C: Eurofins (ERF) G Protein-Coupled Receptor (GPCR) Radioligand Binding LeadHunter Assay for human Adrenoceptor alpha2C Antagonism).
Chain of human Adrenoceptor alpha2C Antagonism, ADRA2C (gene 152) (P18825 whole entry, looked up): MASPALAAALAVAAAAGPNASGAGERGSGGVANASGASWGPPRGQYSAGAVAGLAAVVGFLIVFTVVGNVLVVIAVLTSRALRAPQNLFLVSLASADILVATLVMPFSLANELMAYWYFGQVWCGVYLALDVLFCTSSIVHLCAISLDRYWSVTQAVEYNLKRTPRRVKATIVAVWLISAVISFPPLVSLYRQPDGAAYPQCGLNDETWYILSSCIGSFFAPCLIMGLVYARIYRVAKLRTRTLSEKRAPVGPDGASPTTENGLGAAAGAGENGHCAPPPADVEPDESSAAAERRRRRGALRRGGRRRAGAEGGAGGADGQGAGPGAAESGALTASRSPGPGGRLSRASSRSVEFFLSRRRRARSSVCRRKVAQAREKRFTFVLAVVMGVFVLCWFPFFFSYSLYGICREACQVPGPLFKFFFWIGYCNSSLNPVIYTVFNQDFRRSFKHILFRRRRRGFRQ
Method: ERF_TW_GPCR_hADRA2C is a biochemical, single-readout assay that uses extracted gene-proteins in a cell-free assay. Measurements were taken 1 hour after chemical dosing in a 96-well plate. See alpha2C Human Adrenoceptor GPCR Binding (Antagonist Radioligand) Assay, Panlabs.ERF_TW_GPCR_hADRA2C is an assay component calculated from the ERF_TW_GPCR_hADRA2C assay. It is designed to measure radioligand binding using a type of binding reporter as detected by scintillation counting with radiometry technology.Data from the assay component ERF_TW_GPCR_hADRA2C was analyzed at the assay endpoint, ERF_TW_GPCR_hADRA2C, in the positive analysis fitting direction relative to DMSO as the negative control and baseline of activity. Using a type of binding reporter, loss-of-signal activity can be used to understand changes in radioligand binding as they relate to gene ADRA2C. To generalize the intended target to other relatable targets, this assay endpoint is annotated to the gpcr intended target family, where the subfamily is adrenoceptor.
Human recombinant adrenergic alpha2C receptor expressed in CHO-K1 cells are used in modified Tris-HCl buffer pH 7.4. A 2 ug aliquot of membrane is incubated with 0.5 nM [3H]Rauwolscine for 60 minutes at 25C. […] Membranes are filtered and washed, the filters are then counted to determine [3H]Rauwolscine specifically bound. […]
With O=C(/C=C/c1ccc(O)cc1)CC(=O)/C=C/c1ccc(O)cc1 the AC50 was 602 nM (active).
